The sample as a whole holds a higher share of hits than the screen did.
AMA1 RON2 block = disrupts binding of P. falciparum AMA1 to RON2; AID 720542; AlphaScreen AMA1-biotinylated RON2 peptide binding; actives 0.2% (n = 360,000); Potency, µM (highest dose often 58.2 µM), for inactives: top-dose activity change, negative = inhibition, hits mostly inhibitors;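 also: potency is read from the fitted curve at half-maximal effect; 0% = vehicle wells and -100% = peptide control; nearly all actives have a fitted effect of over 45% in size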
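AMA1 (3D7) with his tag at 25 nM final met compounds first, then biotinylated RON2 peptide at 25 nM; detection used donor plus acceptor beads, 10 µg/mL apiece, read by AlphaScreen after 30 min at room temperature.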
CHX counter = affects cycloheximide protein synthesis inhibition readout, counter-screen; cell reporter, cycloheximide protein synthesis inhibition counterscreen; max response, %; actives 12% (n = 300,000); in the data active = max response mostly above about 13%, no sharp cut-off; inactive = mostly below about 14%; also: read at 38.3 µM for the half of the compounds with a filed dose; 0% is about no effect
Shiga inhibitor = blocks Shiga toxin action in Vero cells; Vero cells, Shiga toxin protein synthesis inhibition reporter; inhibition, % at 38.7 µM; actives 9.2% (n = 290,000); in the data active = inhibition mostly above about 28%, no sharp cut-off; inactive = mostly below about 43%; also: 0% is about no effect
AmpC inh detg = inhibitors of E. coli AmpC beta-lactamase with detergent. P00811. AmpC hydrolysis of nitrocefin, absorbance 480 nm, 0.01% Triton. Potency, µM (doses to about 114 µM), inactives show at the highest dose activity change, negative = inhibition, hits mostly inhibitors. actives 0.041% (n = 370,000). AID 485294;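 also: potency is read from the fitted curve at half-maximal effect; 0% = no-compound wells and -100% = no-enzyme wells; nearly all actives have a fitted effect of over 25% in size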
Target sequence (P00811 whole entry, looked up): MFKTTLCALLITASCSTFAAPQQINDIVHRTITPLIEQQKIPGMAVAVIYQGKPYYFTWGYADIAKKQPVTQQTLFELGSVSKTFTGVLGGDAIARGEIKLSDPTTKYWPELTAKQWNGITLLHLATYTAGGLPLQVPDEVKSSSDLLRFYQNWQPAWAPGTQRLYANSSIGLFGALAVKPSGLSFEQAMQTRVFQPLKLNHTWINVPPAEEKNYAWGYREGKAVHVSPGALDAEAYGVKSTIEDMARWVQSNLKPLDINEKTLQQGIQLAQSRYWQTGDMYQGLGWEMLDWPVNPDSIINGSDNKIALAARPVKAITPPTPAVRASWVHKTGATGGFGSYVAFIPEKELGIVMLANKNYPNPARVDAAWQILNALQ
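20 mM phosphate pH 7.0 + 0.01% (detergent screen) or 0.0001% Triton X-100; 5.3 nM AmpC reagent; cpd preinc 15 min RT; nitrocefin (800 uM stock) to start; A480 q20 s × 4 min; Activity was normalised to no-enzyme and no-compound control wells.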
AmpC inh no detg = AmpC beta-lactamase inhibition without detergent | P00811 | actives 0.52% (n = 330,000) | AID 485341 | Potency, µM (highest dose often 57.1 µM), inactives show top-dose activity change, negative = inhibition, usual class: inhibitors | AmpC nitrocefin hydrolysis, absorbance 480 nm, 0.0001% Triton;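 also: potency is read from the fitted curve at half-maximal effect; plate controls were no compound for no effect and no enzyme for full effect; nearly all actives have a fitted effect of over 20% in size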
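20 mM phosphate pH 7.0 + 0.01% (detergent screen) or 0.0001% Triton X-100; 5.3 nM AmpC reagent; cpd preinc 15 min RT; nitrocefin (800 uM stock) to start; A480 q20 s × 4 min; Activity was normalised to no-enzyme and no-compound control wells.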
SARS PLpro yeast = blocks SARS-CoV papain-like protease in a yeast assay; S. cerevisiae expressing SARS-CoV PLpro, growth rescue; Potency, µM (top dose mostly 32.9 µM), for the others: at the highest dose activity, positive = growth rescue, usual class: activators; actives 0.19% (n = 330,000); AID 485353; calls by dose curve; also: potency is read from the fitted curve at half-maximal effect; 0% is about no effect; nearly all actives have a fitted effect of over 55% in size
* = called active by the depositor; ? = inconclusive; . = not tested or not shown; [ ] = remark or other dose. Unless noted, calls follow the shape of the dose curve; as a rule, active = well fitted curve in the direction sought with a large enough effect; inconclusive = small, poorly fitted or top-dose-only effect, or another doubt; inactive = no such curve, though single readings can be large; an effect the other way counts as inactive or inconclusive.

SMILES | AMA1 RON2 block | CHX counter | Shiga inhibitor | AmpC inh detg | AmpC inh no detg | SARS PLpro yeast
CC(=O)/C(N=Nc1ccc2c(c1)OCCO2)=C(\C)O | -3.7% | 81.6* | 135.6* | 10.6% | -13.2% | -3.1%
C/C(=N\NC(=O)c1nc2ccccn2c1C)c1cc2ccccc2o1 | 17.1% | 18.0 | 31.7 | 4.6% | -10.2% | -0.9%
COC(=O)c1ccc(NC(=O)COC(=O)c2nc3nccc(C)n3n2)cc1 | 10.8% | 7.5 | -6.0 | 2.9% | -23.9% | -1.3%
Cc1ccccc1NC(=O)CCCSc1nc2ccccc2s1 | 22.0% | 20.4 | 3.8 | 0.4% | -34.2% | -40.6%
C=CCn1c(O)c(C(C)=NCCc2ccccc2)c(=O)[nH]c1=O | 0.2% | 9.5 | -5.9 | -3.3% | -16.4% | 18.1%
COc1ccccc1OCC(=O)Nc1nnc(C2CCCC2)s1 | -12.2% | 14.9* | 15.0 | -10.9% | -20.4% | 0.7%
O=C(Nc1ccc(N2CCN(C(=O)c3ccco3)CC2)cc1)c1ccccc1Br | -12.2% | 8.7 | -30.3 | 2.0% | -4.2% | 1.0%
Cc1ccc(C(=O)NCCc2csc(C)n2)cc1 | 9.0% | 26.8* | 54.9* | ? | -5.3% | 0.8%
Cc1ccc(-c2csc(/C(C#N)=C(\O)CCl)n2)cc1 | 16.8% | 32.5* | 93.3* | 3.0% | -24.5% | -1.6%
CCOC(=O)C(=O)Nc1ccccc1C(=O)NCc1ccccc1 | 11.1% | 32.9* | 84.7* | 2.4% | -13.9% | -0.1%
C/C(=N\NC(=O)c1cc2ccccc2cc1O)c1ccccn1 | 59.6% | 24.7* | 26.6 | -2.5% | -52.4% | 1.0%
C=CCn1c(SCC(=O)NC2CCCC2)nc2scc(-c3ccco3)c2c1=O | ? | 6.7 | 7.4 | ? | 35.5µM* | 7.2%
O=C(Nc1ccc2c(c1)OCO2)Nc1ccccn1 | 2.6% | 54.8* | 99.2* | 4.6% | -4.4% | -0.2%
C/C(=N\NC(=O)c1cc(C)[nH]n1)c1cccs1 | 0.5% | 11.6 | 58.9* | 2.4% | -13.0% | -0.9%
CC(=O)c1c(C)nc(-c2ccc(Cl)cc2)nc1N=CN(C)C | -1.7% | 45.7* | 70.3* | -3.9% | 1.3% | -18.8%
CCC/C=N/NC(=O)CNC(=O)c1ccccc1Cl | -11.1% | 5.2 | 4.8 | 4.4% | -54.8% | -3.6%
CCNc1nc(NCC)nc(N/N=C/c2ccc(N(C)C)cc2)n1 | 0.8% | 5.1 | 11.4 | 5.6% | -26.1% | 0.2%
O=C1c2ccccc2C(=O)N1CCN1CCc2ccccc21 | -12.1% | 37.2* | 93.9* | ? | -28.0% | -5.9%
Cc1ccccc1Cn1ccc(NC(=O)c2nc3ncccn3n2)n1 | -7.2% | 9.3* | 18.4 | -11.3% | -12.3% | 3.6%
Brc1ccc(CSc2ncn[nH]2)cc1 | -12.0% | -1.9 | -5.3 | -17.2% | -19.3% | -5.6%
CSCC(=O)N1CCC(n2nccc2NC(=O)CCCc2ccccc2)CC1 | 8.1% | 20.7* | 14.5 | 2.8% | 3.7% | -2.5%
COCCn1c(C)cc(C(=O)CSc2ccc(NC(C)=O)cc2)c1C | -9.1% | 47.0* | 104.9* | -12.8% | -3.9% | -2.8%
C/C(=N\O)c1ccc2c3ccccc3n(C)c2c1 | ? | 46.0* | 105.3* | -6.8% | -22.4% | -10.0%
CCOC(=O)C1=C(C)N(CC(C)C)C(=O)/C1=C\c1cccs1 | ? | -1.3 | 16.0 | -3.2% | -13.7% | -1.1%
COCCSc1nnc(NC(=O)c2ccco2)s1 | 5.7% | 19.9* | 36.0 | 3.6% | -12.0% | -9.2%
SMILES | AMA1 RON2 block | CHX counter | Shiga inhibitor | AmpC inh detg | AmpC inh no detg | SARS PLpro yeast
COc1ccc(C#Cc2c(-c3ccccc3)n(C)c3ccccc23)cc1 | 41.8% | . | . | . | -39.1% | -2.4%
CCc1ccc(NC(=O)N2CCC(c3ccccc3)C2)cc1 (configuration not stated) | 22.2% | 38.8* | 107.6* | 3.9% | -21.1% | 3.3%
O=C(/C=C/c1ccc2c(c1)OCCCO2)c1ccc2ccccc2c1O | 3.9%[2.32 µM] | 11.9* | 39.6* | 1.2% | -23.6% | -0.9%
CN(C(=O)/C=C/c1ccc([N+](=O)[O-])s1)c1ccccc1 | 14.3% | 9.8 | 64.3 | -4.6% | -12.2% | -1.9%
CCCc1nc(SCc2cccnc2)c2c(=O)n(C)c(=O)n(C)c2n1 | -1.0% | 2.6 | -8.4 | -0.1% | 39.8µM* | -4.4%
Cc1ccsc1C(=O)N/N=C/C=C/c1ccccc1[N+](=O)[O-] | 121.8% | 29.8* | 117.4* | -8.4% | -38.2% | 7.6%
CC1(CCc2ccccc2)NC(=O)N(Cc2cc([N+](=O)[O-])cc3c2OCOC3)C1=O (configuration not stated) | 2.5% | -2.3 | -8.5 | ? | 0.9% | -1.3%
CCOc1ccc(C(=O)N[C@H](C(=O)NC2CCCCC2)C(C)C)cc1 | 9.5% | . | . | . | . | .
Cc1cccc(C(=O)NCc2nnc3c4ccccc4c(-c4ccccc4)nn23)c1 | -16.6% | -4.9 | -12.7 | ? | -19.1% | ?
c1ccc(-c2nnc(C(c3ccccc3)c3ccccc3)o2)cc1 | 1.7% | 4.9 | 37.1 | -7.5% | -22.8% | 8.7%
Cc1ccc(/C=C2\SC(=S)N(C3CCS(=O)(=O)C3)C2=O)cc1 (configuration not stated) | -31.6% | 9.6 | -3.0 | ? | -35.3% | -2.1%
CCCCOc1ccc(Cc2c(Cl)nc(SC)nc2N2CCOCC2)cc1 | 2.4% | -1.0 | -9.6 | -17.6% | -36.2% | -40.1%
Cc1ccc(S(=O)(=O)N(C)c2ccc(C(=O)Nc3ccccn3)cc2)cc1 | -0.3% | . | . | -9.4% | -21.7% | -23.6%
COc1ccc(N=C(C)c2c(O)n(C)c(=O)n(C)c2=O)c(OC)c1 | 0.0% | 4.9 | -9.5 | -5.9% | 33.8% | -3.3%
Cc1ccc(-c2nc(N=Nc3ccc(O)cc3)n[nH]2)cc1 | 21.0% | 48.9* | 104.8* | 3.1% | -3.2% | -10.3%
Oc1cccc(/C=N/Nc2nn3cnnc3c3ccccc23)c1 | 38.3% | -1.6 | 24.4 | -0.8% | -45.8% | -3.3%
CC(C)(C)OC(=O)N[C@@H](Cc1ccccc1)C(=O)N1CCC(C(=O)O)CC1 | 1.3% | -4.2 | -2.1 | -2.0% | -17.9% | -9.4%
COc1ccc(/C=N/n2cnc3c([nH]c4ccc(F)cc43)c2=O)cc1CSc1ccccn1 | -5.6% | -1.4 | 6.3 | 1.4% | -7.6% | 2.4%
Cc1nn(-c2cccc(C(=O)O)c2)c(C)c1[N+](=O)[O-] | -6.2% | 3.6 | -10.0 | 3.2% | -3.9% | -3.1%
CC(=O)Nc1ccc2ccccc2c1 | 31.5% | 29.2* | 43.0 | 1.6% | -13.8% | 5.7%
COc1ccc(OCC(=O)NNC(=O)C(=O)Nc2ccccc2)cc1 | 60.6% | . | . | . | -6.3% | -0.7%
CC(=O)Nc1ccc(C(=O)Nc2ccc3c(c2)OCO3)cc1 | 29.6% | 17.7* | 57.0* | -13.1% | -14.5% | 3.1%
COc1ccc(C(=O)Cc2ccccc2C(=O)O)cc1 | -2.8% | . | . | . | . | .
O=C(CSc1nc2ccccc2[nH]1)Nc1ccc(N2CCOCC2)cc1 | -1.3% | 16.4* | 30.2* | 0.7% | -32.2% | -0.6%
CC(C)C(OC(=O)c1nsc(Cl)c1Cl)C(=O)NC1CCCCC1 (configuration not stated) | -12.0% | -3.7 | -8.1 | ? | -17.2% | 2.7%

Bioassay records deposited in PubChem by National Center for Advancing Translational Sciences (NCATS).
